The results in this text go back to ChEMBL document CHEMBL4513141, “CO-ADD screening of NIH (USA) - Clinical Collection” (2021).

Molecules are shown by their SMILES. Entries with a potency or affinity are not part of this list.

For this test, the system named is Cryptococcus neoformans. To be noted: Concentration 20 uM; ASSAY_TEST Inhibition of Fungal Growth; detection method Resazurin; Absorption (OD600-OD570); plate type 384well; NBS; CORNING #3640. (In general: Resazurin is reduced to fluorescent resorufin, in cell work by metabolically active cells.)
In the case of `CCOc1cc(N)c(Cl)cc1C(=O)NCC1CN(Cc2ccc(F)cc2)CCO1.O=C(O)CC(O)(CC(=O)O)C(=O)O` (stereo unspecified) [MOSAPRIDE CITRATE], the Inhibition (usually the drop in the measured response relative to a control, in per cent) is listed as -5.5%.
The same measure for `CCCOc1ccc(C(=O)OCCN(CC)CC)cc1N.Cl` [PROPARACAINE HYDROCHLORIDE]: 2.64%; for `Cc1ccccc1C(OCCN(C)C)c1ccccc1.Cl` (stereo unspecified) [ORPHENADRINE HYDROCHLORIDE]: -6.53%.
The same measure for `Cl.O.OC[C@H]1O[C@@H](n2cnc3c(N[C@H]4CCC[C@@H]4O)ncnc32)[C@@H](O)C1O` (stereo partly specified): -2.1%.
The same measure for `COc1cc(N)c(Cl)cc1C(=O)N[C@@H]1CCN(CCCOc2ccc(F)cc2)C[C@@H]1OC.O` [(R,S)-CISAPRIDE MONOHYDRATE]: 3.24%; for `Nc1nnc(-c2cccc(Cl)c2Cl)c(N)n1` [LAMOTRIGINE]: -2.92%.
